# PubChem BioAssay (EPA / NIEHS)
# Records with an inconclusive call do not appear. The source made the active and inactive calls. Rule for the calls: active = hit-call score of the fitted dose curve at least 0.9, where 1 is the maximum; inconclusive = response in the unintended direction; inactive = score below 0.9.
# Tests used:
# [1] = target: human Protein Tyrosine Phosphatase Non-receptor Type 9 (PTPN9), PTPN9 (gene 5780) (UniProt P43378); test: NVS_ENZ_hPTPN9: NovaScreen (NVS) Enzymatic Assay for human Protein Tyrosine Phosphatase Non-receptor Type 9 (PTPN9) (AID 2283209)
# Method: (§1) NVS_ENZ_hPTPN9 is a biochemical, single-readout assay that uses extracted gene-proteins from SF9 in a cell-free assay. Measurements were taken 1.33 hours after chemical dosing in a 384-well plate.NVS_ENZ_hPTPN9 is one of one assay component(s) measured or calculated from the NVS_ENZ_hPTPN9 assay. It is designed to make measurements of enzyme activity, a form of enzyme reporter, as detected with fluorescence intensity signals by Fluorescence and electrophoretic mobility shift technology.Data from the assay component NVS_ENZ_hPTPN9 was analyzed into 1 assay endpoint. This assay endpoint, NVS_ENZ_hPTPN9, was analyzed in the positive analysis fitting direction relative to DMSO as the negative control and baseline of activity. Using a type of enzyme reporter, loss-of-signal activity can be used to understand changes in the enzymatic activity as they relate to the gene PTPN9. Furthermore, this assay endpoint can be referred to as a primary readout, because this assay has produced multiple assay endpoints where this one serves a enzymatic activity function. To generalize the intended target to other relatable targets, this assay endpoint is annotated to the phosphatase intended target family, where the subfamily is non-receptor tyrosine phosphatase.
# Binding assays used specific radioligands (tritiated, iodinated) with non-radioactive competitive displacement ligands in agonist or antagonist protocols (as indicated) and various reference compounds and inhibitors to titrate specific binding to receptors and transporters. Most enzyme assays (CYPs, kinases, phosphatases, proteases, HDACs) used recombinant protein and specific substrates (fluorescence mostly, some colorimetric and radioactive) and inhibitors, followed by a biochemical separation of substrate and product. All assays for the biochemical HTS were initially run in duplicate at a single concentration (10 uM for CYP450 assays and 25 uM for all others). Assay-chemical combinations meeting a pre-defined threshold (e.g., 30% inhibition and other criteria defined below) were then run in singleton concentration-response format with maximum concentration of 20 uM for CYPs and 50 uM for all others. Each assay was run with positive and negative controls, and concurrent controls on every plate. The follow-up (secondary) screen tested active chemical-pairs in concentration series, as well as a few additional assays not tested in the primary screen, some selected negative inactives, and several cases re-run in the concentration series for confirmatory purposes.
# [2] = target: human Protein Tyrosine Phosphatase Non-receptor Type 6 (PTPN6), PTPN6 (gene 5777) (UniProt P29350); test: NVS_ENZ_hPTPN6: NovaScreen (NVS) Enzymatic Assay for human Protein Tyrosine Phosphatase Non-receptor Type 6 (PTPN6) (AID 2283210)
# Method: as §1, with “NVS_ENZ_hPTPN6” for “NVS_ENZ_hPTPN9”, “plate.NVS_ENZ_hPTPN6” for “plate.NVS_ENZ_hPTPN9”, “NVS_ENZ_hPTPN6,” for “NVS_ENZ_hPTPN9,”, “PTPN6.” for “PTPN9.”
# Binding assays used specific radioligands (tritiated, iodinated) with non-radioactive competitive displacement ligands in agonist or antagonist protocols (as indicated) and various reference compounds and inhibitors to titrate specific binding to receptors and transporters. Most enzyme assays (CYPs, kinases, phosphatases, proteases, HDACs) used recombinant protein and specific substrates (fluorescence mostly, some colorimetric and radioactive) and inhibitors, followed by a biochemical separation of substrate and product. All assays for the biochemical HTS were initially run in duplicate at a single concentration (10 uM for CYP450 assays and 25 uM for all others). […] Each assay was run with positive and negative controls, and concurrent controls on every plate. […]
# [3] = target: human Protein Tyrosine Phosphatase Non-receptor Type 2 (PTPN2), PTPN2 (gene 5771) (UniProt P17706); test: NVS_ENZ_hPTPN2: NovaScreen (NVS) Enzymatic Assay for human Protein Tyrosine Phosphatase Non-receptor Type 2 (PTPN2) (AID 2283207)
# Method in brief: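 Cell-free recombinant enzyme with fluorescent substrate, product separated by electrophoretic mobility shift; read 1 h after dosing. Primary screen single concentration (25 uM) in duplicate; actives followed in concentration series; loss of signal versus DMSO.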
# [4] = target: human Phosphatase and Tensin Homolog (PTEN), PTEN (gene 5728) (UniProt P60484); test: NVS_ENZ_hPTEN: NovaScreen (NVS) Enzymatic Assay for human Phosphatase and Tensin Homolog (PTEN) (AID 2283203)
# Method in brief: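 Cell-free recombinant human PTEN with fluorescent substrate; product separated by electrophoretic mobility shift and read by fluorescence 1 h after dosing. Primary screen in duplicate at 25 uM, actives followed in concentration series versus DMSO.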
# [5] = target: human Protein Tyrosine Phosphatase Non-receptor Type 4 (PTPN4), PTPN4 (gene 5775) (UniProt P29074); test: NVS_ENZ_hPTPN4: NovaScreen (NVS) Enzymatic Assay for human Protein Tyrosine Phosphatase Non-receptor Type 4 (PTPN4) (AID 2283208)
# Method in brief: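 Cell-free assay of PTPN4 expressed in Sf9 cells, using a fluorescent substrate with product separated by mobility shift; read 1.33 h after dosing. Single-point screen at 25 uM, then concentration-response up to 50 uM. Loss of signal relative to DMSO.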
# [6] = target: Tyrosine-protein phosphatase non-receptor type 11 (Homo sapiens) (UniProt Q06124); test: NVS_ENZ_hPTPN11: NovaScreen (NVS) Enzymatic Assay for human Protein Tyrosine Phosphatase Non-receptor Type 11 (PTPN11) (AID 2283202)
# Method in brief: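 Recombinant human PTPN11 activity on a fluorescent substrate, with substrate/product separated by electrophoretic mobility shift; read 0.5 h after dosing, loss of signal vs DMSO. Duplicate 25 uM screen, then concentration-response up to 50 uM.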
# [7] = target: Tyrosine-protein phosphatase non-receptor type 13 (Homo sapiens) (UniProt Q12923); test: NVS_ENZ_hPTPN13: NovaScreen (NVS) Enzymatic Assay for human Protein Tyrosine Phosphatase Non-receptor Type 13 (PTPN13) (AID 2283205)
# Method in brief: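 Cell-free assay of recombinant human PTPN13 with a fluorescent substrate, product separated by electrophoretic mobility shift and read 0.5 h after dosing. Primary screen at 25 uM in duplicate, then concentration-response up to 50 uM. Loss of signal fitted against DMSO.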
# [8] = target: Tyrosine-protein phosphatase non-receptor type 14 (Homo sapiens) (UniProt Q15678); test: NVS_ENZ_hPTPN14: NovaScreen (NVS) Enzymatic Assay for human Protein Tyrosine Phosphatase Non-receptor Type 14 (PTPN14) (AID 2283206)
# Method in brief: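 Cell-free recombinant human PTPN14 with fluorescent substrate, read 0.5 h after dosing by fluorescence and electrophoretic mobility shift separating substrate from product. Primary screen at 25 uM in duplicate; hits run to 50 uM maximum; loss of signal versus DMSO.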
# [9] = target: human Protein Tyrosine Phosphatase Receptor Type B (PTPRB), PTPRB (gene 5787) (UniProt P23467); test: NVS_ENZ_hPTPRB: NovaScreen (NVS) Enzymatic Assay for human Protein Tyrosine Phosphatase Receptor Type B (PTPRB) (AID 2283211)
# Method in brief: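 Recombinant human PTPRB with a fluorescent substrate, product separated by electrophoretic mobility shift; read 1 h after dosing. Primary screen in duplicate at 25 uM; actives then retested in concentration series; loss of signal versus DMSO.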
# [10] = target: Tyrosine-protein phosphatase non-receptor type 12 (Homo sapiens) (UniProt Q05209); test: NVS_ENZ_hPTPN12: NovaScreen (NVS) Enzymatic Assay for human Protein Tyrosine Phosphatase Non-receptor Type 12 (PTPN12) (AID 2283204)
# Method in brief: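 Single-concentration duplicates (25 uM) preceded singleton concentration-response up to 50 uM for chemicals passing threshold. Cell-free recombinant PTPN12 activity was read 1.33 h after dosing via fluorescence after mobility-shift separation; loss of signal versus DMSO.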
# Chain of Tyrosine-protein phosphatase non-receptor type 14 (Homo sapiens) (Q15678 whole entry, looked up): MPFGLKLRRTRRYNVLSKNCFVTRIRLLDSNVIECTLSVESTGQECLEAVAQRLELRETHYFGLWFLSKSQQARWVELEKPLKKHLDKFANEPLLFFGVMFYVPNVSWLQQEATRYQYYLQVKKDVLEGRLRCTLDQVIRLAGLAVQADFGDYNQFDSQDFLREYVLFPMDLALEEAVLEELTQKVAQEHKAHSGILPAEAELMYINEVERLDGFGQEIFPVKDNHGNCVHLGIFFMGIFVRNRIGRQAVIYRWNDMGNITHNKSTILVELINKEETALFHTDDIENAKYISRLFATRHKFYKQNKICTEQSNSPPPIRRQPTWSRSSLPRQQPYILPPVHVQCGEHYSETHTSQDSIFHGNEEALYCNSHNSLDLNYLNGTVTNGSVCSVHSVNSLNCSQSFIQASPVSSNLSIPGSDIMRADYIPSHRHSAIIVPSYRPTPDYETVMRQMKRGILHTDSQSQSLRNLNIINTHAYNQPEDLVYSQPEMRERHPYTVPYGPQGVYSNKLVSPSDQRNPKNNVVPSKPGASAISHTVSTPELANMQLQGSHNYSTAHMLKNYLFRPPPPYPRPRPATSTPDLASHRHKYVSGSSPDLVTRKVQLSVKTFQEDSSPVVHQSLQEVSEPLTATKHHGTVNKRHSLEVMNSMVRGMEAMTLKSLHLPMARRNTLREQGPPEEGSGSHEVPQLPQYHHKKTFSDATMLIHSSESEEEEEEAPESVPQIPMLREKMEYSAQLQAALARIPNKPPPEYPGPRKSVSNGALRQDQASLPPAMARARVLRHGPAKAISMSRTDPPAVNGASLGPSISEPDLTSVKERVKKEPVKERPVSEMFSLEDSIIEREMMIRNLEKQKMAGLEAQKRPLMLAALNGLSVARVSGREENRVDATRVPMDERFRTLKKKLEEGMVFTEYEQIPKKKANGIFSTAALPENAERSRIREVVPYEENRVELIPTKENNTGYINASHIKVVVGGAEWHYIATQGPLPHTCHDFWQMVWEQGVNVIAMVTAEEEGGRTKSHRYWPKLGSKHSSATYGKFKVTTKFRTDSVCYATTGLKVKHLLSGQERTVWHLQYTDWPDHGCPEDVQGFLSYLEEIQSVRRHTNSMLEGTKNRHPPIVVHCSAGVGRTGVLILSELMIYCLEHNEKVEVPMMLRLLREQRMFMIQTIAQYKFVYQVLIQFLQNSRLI
# Chain of human Protein Tyrosine Phosphatase Non-receptor Type 9 (PTPN9), PTPN9 (gene 5780) (P43378 whole entry, looked up): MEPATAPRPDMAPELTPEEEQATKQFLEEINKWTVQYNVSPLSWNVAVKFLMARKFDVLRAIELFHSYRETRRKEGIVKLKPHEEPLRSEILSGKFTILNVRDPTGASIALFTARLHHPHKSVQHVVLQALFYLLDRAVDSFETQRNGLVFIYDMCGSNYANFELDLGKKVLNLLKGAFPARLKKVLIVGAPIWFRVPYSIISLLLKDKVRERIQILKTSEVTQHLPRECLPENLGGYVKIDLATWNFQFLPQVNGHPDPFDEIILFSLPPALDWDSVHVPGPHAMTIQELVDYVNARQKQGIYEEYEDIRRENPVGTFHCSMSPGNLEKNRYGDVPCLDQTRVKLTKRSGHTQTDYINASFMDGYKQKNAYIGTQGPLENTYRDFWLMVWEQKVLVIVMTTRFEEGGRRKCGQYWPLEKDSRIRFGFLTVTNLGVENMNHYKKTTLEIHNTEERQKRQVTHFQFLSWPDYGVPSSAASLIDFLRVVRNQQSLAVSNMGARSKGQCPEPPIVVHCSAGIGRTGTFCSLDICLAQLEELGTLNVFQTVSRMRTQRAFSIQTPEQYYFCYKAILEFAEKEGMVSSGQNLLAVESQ
# Chain of human Protein Tyrosine Phosphatase Non-receptor Type 6 (PTPN6), PTPN6 (gene 5777) (P29350 whole entry, looked up): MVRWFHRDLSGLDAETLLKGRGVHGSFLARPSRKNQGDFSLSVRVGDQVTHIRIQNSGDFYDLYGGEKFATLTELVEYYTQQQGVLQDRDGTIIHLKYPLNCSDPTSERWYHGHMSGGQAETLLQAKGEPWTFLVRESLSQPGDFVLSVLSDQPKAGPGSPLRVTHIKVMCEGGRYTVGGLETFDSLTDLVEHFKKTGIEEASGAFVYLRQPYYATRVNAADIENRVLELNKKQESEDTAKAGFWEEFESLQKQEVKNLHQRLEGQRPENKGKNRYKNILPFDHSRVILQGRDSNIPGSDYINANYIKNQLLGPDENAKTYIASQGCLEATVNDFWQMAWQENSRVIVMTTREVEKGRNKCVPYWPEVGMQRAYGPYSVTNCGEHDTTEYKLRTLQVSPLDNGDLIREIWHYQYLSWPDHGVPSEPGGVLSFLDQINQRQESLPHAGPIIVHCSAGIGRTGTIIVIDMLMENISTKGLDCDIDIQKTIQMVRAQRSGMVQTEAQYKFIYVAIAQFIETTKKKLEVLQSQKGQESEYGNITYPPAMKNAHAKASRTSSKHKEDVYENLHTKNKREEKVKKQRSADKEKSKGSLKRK
# Chain of human Phosphatase and Tensin Homolog (PTEN), PTEN (gene 5728) (P60484 whole entry, looked up): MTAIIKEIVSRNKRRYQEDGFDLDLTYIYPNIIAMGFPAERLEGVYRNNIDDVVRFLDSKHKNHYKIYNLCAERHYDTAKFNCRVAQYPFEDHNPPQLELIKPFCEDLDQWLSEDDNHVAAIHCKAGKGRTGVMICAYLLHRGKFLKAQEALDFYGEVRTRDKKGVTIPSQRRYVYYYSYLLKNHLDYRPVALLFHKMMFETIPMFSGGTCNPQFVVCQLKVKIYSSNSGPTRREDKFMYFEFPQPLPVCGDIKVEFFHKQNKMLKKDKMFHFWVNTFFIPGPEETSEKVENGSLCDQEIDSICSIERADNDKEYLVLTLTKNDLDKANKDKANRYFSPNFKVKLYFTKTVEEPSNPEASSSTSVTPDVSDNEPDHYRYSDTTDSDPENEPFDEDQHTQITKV
# Chain of human Protein Tyrosine Phosphatase Receptor Type B (PTPRB), PTPRB (gene 5787) (P23467 whole entry, looked up): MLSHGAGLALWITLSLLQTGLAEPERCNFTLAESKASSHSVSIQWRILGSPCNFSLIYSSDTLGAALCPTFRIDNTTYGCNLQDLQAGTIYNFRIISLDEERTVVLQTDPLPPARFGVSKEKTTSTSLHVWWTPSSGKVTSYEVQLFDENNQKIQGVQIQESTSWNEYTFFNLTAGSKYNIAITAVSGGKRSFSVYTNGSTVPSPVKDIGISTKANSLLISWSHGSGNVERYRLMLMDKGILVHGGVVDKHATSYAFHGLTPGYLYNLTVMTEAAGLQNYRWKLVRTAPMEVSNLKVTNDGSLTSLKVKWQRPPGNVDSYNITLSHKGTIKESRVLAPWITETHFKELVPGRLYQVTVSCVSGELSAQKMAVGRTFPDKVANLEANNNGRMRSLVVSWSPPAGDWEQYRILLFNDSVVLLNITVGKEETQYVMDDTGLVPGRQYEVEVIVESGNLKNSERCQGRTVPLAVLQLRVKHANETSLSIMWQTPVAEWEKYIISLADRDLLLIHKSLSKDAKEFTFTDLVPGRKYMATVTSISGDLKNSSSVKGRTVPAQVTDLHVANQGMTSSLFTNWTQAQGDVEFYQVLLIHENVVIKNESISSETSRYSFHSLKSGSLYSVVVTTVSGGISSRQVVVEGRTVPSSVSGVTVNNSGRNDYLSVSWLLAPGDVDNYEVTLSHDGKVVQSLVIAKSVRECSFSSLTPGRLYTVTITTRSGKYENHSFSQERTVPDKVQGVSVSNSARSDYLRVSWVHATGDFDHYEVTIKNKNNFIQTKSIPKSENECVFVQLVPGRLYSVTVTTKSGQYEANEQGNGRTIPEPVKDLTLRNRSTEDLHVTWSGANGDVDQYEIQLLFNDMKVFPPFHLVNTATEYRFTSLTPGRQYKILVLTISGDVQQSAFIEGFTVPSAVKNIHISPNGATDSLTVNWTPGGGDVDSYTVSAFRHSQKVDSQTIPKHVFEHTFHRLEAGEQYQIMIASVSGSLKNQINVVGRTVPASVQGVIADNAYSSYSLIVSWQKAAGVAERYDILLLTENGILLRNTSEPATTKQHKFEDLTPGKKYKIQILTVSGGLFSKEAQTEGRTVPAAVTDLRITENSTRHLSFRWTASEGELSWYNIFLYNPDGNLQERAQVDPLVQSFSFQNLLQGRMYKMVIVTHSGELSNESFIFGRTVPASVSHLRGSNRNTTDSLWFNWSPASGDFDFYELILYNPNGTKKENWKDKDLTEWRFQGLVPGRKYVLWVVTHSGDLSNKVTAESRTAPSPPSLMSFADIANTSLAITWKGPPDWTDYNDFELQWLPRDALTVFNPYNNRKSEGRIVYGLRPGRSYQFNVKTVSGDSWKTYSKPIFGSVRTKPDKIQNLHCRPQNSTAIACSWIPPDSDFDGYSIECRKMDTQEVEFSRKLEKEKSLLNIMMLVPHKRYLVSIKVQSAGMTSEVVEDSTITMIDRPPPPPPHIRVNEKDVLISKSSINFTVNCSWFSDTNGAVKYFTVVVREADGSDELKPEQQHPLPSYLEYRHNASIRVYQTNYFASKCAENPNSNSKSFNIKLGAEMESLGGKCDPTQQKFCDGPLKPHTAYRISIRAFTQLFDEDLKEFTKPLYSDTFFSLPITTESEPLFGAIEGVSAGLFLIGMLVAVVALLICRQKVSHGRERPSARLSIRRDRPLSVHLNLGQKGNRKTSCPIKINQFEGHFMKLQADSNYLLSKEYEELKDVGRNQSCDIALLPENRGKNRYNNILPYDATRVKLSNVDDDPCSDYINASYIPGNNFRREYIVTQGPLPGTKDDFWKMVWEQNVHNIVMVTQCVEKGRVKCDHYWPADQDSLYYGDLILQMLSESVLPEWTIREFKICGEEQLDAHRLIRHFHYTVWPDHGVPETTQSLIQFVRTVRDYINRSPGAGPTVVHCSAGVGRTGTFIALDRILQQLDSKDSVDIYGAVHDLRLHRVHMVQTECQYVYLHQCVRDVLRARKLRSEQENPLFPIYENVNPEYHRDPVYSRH
smiles,measurement,setting,value
C=CCC1=C(C)C(OC(=O)C2C(C=C(C)C)C2(C)C)CC1=O (stereo not drawn),outcome,[1],inactive
same,outcome,[2],inactive
O=C(O)COc1nc(Cl)c(Cl)cc1Cl,outcome,[3],inactive
CON(C)C(=O)Nc1ccc(Cl)c(Cl)c1,outcome,[4],inactive
CCc1nn(C)c(C(=O)NCc2ccc(C(C)(C)C)cc2)c1Cl,outcome,[5],inactive
same,AC50,[1],16.4 µM (active)
CCCN(CCC)c1c([N+](=O)[O-])cc(S(N)(=O)=O)cc1[N+](=O)[O-],outcome,[6],inactive
same,outcome,[7],inactive
same,outcome,[8],inactive
same,outcome,[9],inactive
N#Cc1cc(Br)c(O)c(Br)c1,outcome,[5],inactive
same,outcome,[1],inactive
CC(C)(C)c1ccc(CSc2cnn(C(C)(C)C)c(=O)c2Cl)cc1,AC50,[1],17 µM (active)
CCCCOC(=O)c1ccccc1C(=O)OCCCC,outcome,[6],inactive
same,outcome,[8],inactive
same,outcome,[2],inactive
COc1nc(C)nc(NC(=O)NS(=O)(=O)c2ccccc2Cl)n1,outcome,[3],inactive
same,outcome,[5],inactive
same,outcome,[1],inactive
same,outcome,[9],inactive
C#CCOS(=O)OC1CCCCC1Oc1ccc(C(C)(C)C)cc1 (stereo not drawn),outcome,[4],inactive
COc1ccc(C(c2ccc(OC)cc2)C(Cl)(Cl)Cl)cc1,outcome,[6],inactive
COc1nc(NC(C)C)nc(NC(C)C)n1,outcome,[9],inactive
CO/C=C(/C(=O)OC)c1ccccc1Oc1cc(Oc2ccccc2C#N)ncn1,AC50,[7],0.113 µM (active)
CCOP(=S)(OCC)SCn1c(=O)oc2cc(Cl)ccc21,outcome,[8],inactive
CCCCNC(=O)OCC#CI,outcome,[8],inactive
same,outcome,[5],inactive
CNC(=S)S,outcome,[6],inactive
same,outcome,[10],inactive
same,outcome,[8],inactive
same,outcome,[3],inactive
same,AC50,[1],13.5 µM (active)
same,outcome,[2],inactive
same,outcome,[9],inactive
Cc1c(F)c(F)c(COC(=O)C2C(/C=C(\Cl)C(F)(F)F)C2(C)C)c(F)c1F (stereo not drawn),outcome,[5],inactive
same,outcome,[1],inactive
CCNc1nc(Cl)nc(NC(C)C)n1,outcome,[9],inactive
Cc1ccc(-c2c(Cl)nc(C#N)n2S(=O)(=O)N(C)C)cc1,outcome,[4],inactive
